Measurements published in PubChem BioAssay.
Active and inactive are the calls of the source.

assay: growth of efflux-deficient E. coli DRC39 – strain DRC39, OD650, 48 h, E. coli filamentation inducers, primary screen (AID 1179);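 also: screen aims at cell division blockers that make cells filament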; details: E. coli DRC39 delta-acrAB growth, higher = more signal, called active from +8 up or from −8 down

| Compound | z-score |
| --- | --- |
| CCN(CC)c1ccc(N2CC=CC34O[C@@H]5C=CCCOC(=O)C5[C@H]3C(=O)N(CCO)[C@@H]4C2=O)cc1 (stereo partly specified) | 0.2 (inactive) |
| CN1C=C(C(=O)OCCS(C)(=O)=O)C(C(=O)OCCS(C)(=O)=O)=CC(c2ccc(CO)cc2)=CC1c1cccs1 (stereo unspecified) | -0.0834 (inactive) |
| C=C(C)C1CCC(C(O)C2C=CC3C(=O)N(C)C(=O)C3N2Nc2cc(OC)c(OC)c(OC)c2)CC1 (stereo unspecified) | -0.379 (inactive) |
| O=C1NC(=O)C2C1C=CC(C(O)c1ccccn1)N2Nc1ccc(Cl)cc1Cl (stereo unspecified) | -0.534 (inactive) |
| CCCCC=C[C@@H](NC(=O)c1ccccc1)c1ccccc1 | -1.29 (inactive) |
| C=C(C(=O)CC[C@H](OC(=O)c1ccccc1-c1ccccc1C(=O)O)c1ccccc1OCCO)C(C)C | 0.32 (inactive) |
| COCCOC(=O)N1C(=O)[C@@]2(c3cc(C#CCC(C(=O)OC)C(=O)OC)ccc31)[C@H](c1ccc(O)cc1)N1[C@H](c3ccccc3)[C@H](c3ccccc3)OC(=O)[C@H]1[C@@H]2C(=O)NC[C@H](O)c1ccccc1 | -0.228 (inactive) |
| [N-]=[N+]=NCc1ccccc1[C@@H]1OC(c2ccc(OCCCO)cc2)=N[C@]1(Cc1ccccc1N=[N+]=[N-])C(=O)NCCN1CCOCC1 | -0.215 (inactive) |
| CN1C(=O)C2C=CC(C(O)c3ccc(I)cc3)N(Nc3ccccc3)C2C1=O (stereo unspecified) | -1.4 (inactive) |
| [N-]=[N+]=NCc1ccccc1[C@@H]1OC(c2ccc(OCCCO)cc2)=N[C@]1(Cc1ccccc1)C(=O)NCCN1CCOCC1 | 0.528 (inactive) |
| CC1(C)C(=O)C(c2ccccc2)=C2CN3C(=O)N(CCc4ccccc4)C(=O)C3(Cc3ccc(C(F)(F)F)cc3)C=C21 (stereo unspecified) | -0.756 (inactive) |
